Inconclusive results are not listed. Active and inactive are the calls of the source. Rule for the calls: active = hit-call score of the fitted dose curve at least 0.9, where 1 is the maximum; inactive = score below 0.9.

Tyrosine-protein kinase ABL1 (Homo sapiens), sequence (P00519 whole entry, looked up): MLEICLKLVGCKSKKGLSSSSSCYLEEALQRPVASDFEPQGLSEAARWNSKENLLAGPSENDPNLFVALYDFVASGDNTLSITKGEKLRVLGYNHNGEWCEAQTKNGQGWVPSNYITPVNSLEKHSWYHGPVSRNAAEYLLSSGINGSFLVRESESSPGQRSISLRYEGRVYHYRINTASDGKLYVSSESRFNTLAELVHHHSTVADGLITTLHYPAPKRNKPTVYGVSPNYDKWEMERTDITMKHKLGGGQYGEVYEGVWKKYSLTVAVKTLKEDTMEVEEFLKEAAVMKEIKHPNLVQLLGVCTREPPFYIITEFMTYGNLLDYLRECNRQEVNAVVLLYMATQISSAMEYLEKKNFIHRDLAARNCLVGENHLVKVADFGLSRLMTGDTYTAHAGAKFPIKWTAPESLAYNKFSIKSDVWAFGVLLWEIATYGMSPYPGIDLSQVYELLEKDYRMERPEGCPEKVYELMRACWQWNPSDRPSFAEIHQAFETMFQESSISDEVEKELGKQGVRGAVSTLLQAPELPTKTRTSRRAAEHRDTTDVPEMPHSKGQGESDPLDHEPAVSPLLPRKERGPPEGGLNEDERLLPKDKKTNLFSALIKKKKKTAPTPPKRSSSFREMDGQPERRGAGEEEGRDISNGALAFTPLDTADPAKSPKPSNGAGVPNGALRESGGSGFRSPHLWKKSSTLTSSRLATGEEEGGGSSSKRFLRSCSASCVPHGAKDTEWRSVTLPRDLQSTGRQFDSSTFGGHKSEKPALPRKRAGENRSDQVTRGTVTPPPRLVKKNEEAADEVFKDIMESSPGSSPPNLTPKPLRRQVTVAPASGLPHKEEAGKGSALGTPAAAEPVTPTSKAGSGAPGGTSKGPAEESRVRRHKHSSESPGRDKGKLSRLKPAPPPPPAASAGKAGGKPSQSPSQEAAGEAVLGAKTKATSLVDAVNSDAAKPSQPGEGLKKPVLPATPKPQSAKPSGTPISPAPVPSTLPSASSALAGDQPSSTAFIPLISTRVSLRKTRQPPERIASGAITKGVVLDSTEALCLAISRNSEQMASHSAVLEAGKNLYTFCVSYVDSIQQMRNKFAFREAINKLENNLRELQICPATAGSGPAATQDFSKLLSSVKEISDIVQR

This experiment deals with Tyrosine-protein kinase ABL1 (Homo sapiens) (UniProt P00519). Put plainly: ERF_FR_ENZ_hABL1: Eurofins (ERF) Enzymatic Radiometric [Km ATP] KinaseProfiler LeadHunter Assay for human ABL1 Thymidine Kinase. How it is done:
ERF_FR_ENZ_hABL1 is a biochemical, single-readout assay that uses extracted gene-proteins in a cell-free assay. Measurements were taken 0.5 hour after chemical dosing in a 96-well plate. See Abl Human TK Kinase Enzymatic LANCE Assay [Km ATP], Cerep.ERF_FR_ENZ_hABL1 is an assay component calculated from the ERF_FR_ENZ_hABL1 assay. It is designed to measure enzyme activity using a type of enzyme reporter as detected by fluorescence intensity with LANCE technology.Data from the assay component ERF_FR_ENZ_hABL1 was analyzed at the assay endpoint, ERF_FR_ENZ_hABL1, in the positive analysis fitting direction relative to DMSO as the negative control and baseline of activity. Using a type of enzyme reporter, loss-of-signal activity can be used to understand changes in enzymatic activity as they relate to gene ABL1. To generalize the intended target to other relatable targets, this assay endpoint is annotated to the kinase intended target family, where the subfamily is serine/threonine kinase.
ABL (h) is incubated with 8 mM MOPS pH 7.0, 0.2 mM EDTA, 50 uM […], 10 mM Mg Acetate and [g- 33P]- ATP (specific activity and concentration as required). The reaction is initiated by the addition of the Mg/ATP mix. After incubation for 40 minutes at room temperature, the reaction is stopped by the addition of phosphoric acid to a concentration of 0.5%. An aliquot of the reaction is then spotted onto a filter and washed four times for 4 minutes in 0.425% phosphoric acid and once in methanol prior to drying and scintillation counting. Compound should be supplied in 100%DMSO .We require a stock solution at a concentration of at least 50x higher than the Final Assay Concentration of your cpd. A 10mM stock is also acceptable. When ordering fewer than 60 kinase assays,we need 120uL of 50x concentrated stock. For more than 60 assays, we need 420uL of 50xcc stock. Please apply the conversion if you provide 10mM stock solution or compounds in powder form (pre-weighed is required) From 50 cpds supplied as solids, the TAT will be extended.
In the case of `COc1cc(/C=C/C(=O)CC(=O)/C=C/c2ccc(O)c(OC)c2)ccc1O`, the AC50 (as a rule, the concentration at which the activity in the assay is half-maximal) was 1.37 µM (active).

With `O=C(/C=C/c1ccc(O)cc1)CC(=O)/C=C/c1ccc(O)cc1`, the half-maximal activity concentration (AC50) is 0.843 µM (active).

`COc1cc(CCC(=O)CC(=O)CCc2ccc(O)c(OC)c2)ccc1O`: the compound was called inactive.

For the origin of these results see PubChem BioAssay AID2284071 (EPA ToxCast).
